Results filed as inconclusive are left out. Calls of active or inactive are those of the source. Rule for the calls: active = hit-call score of the fitted dose curve at least 0.9, where 1 is the maximum; inconclusive = response in the unintended direction; inactive = score below 0.9.

The record followed here is PubChem BioAssay (EPA / NIEHS).

A short description of this assay: ATG_Hpa5_TRANS: Attagene TRANS-FACTORIAL HepG2 Assay for human GAL4-Hpa5 Hepatocyte Transcription Factor Basal Promoter (AID 2282975).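 Note: hits are increases in reporter mRNA over DMSO baseline.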 To be noted: HepG2 Attagene GAL4-Hpa5 transcription reporter. As to the method: ATG_TRANS is a cell-based, multiplexed-readout assay that uses HepG2, a human liver cell line, with measurements taken at 24 hours after chemical dosing in a 24-well plate.ATG_Hpa5_TRANS is one of 30 assay component(s) measured or calculated from the ATG_TRANS assay. It is designed to make measurements of mRNA induction, a form of inducible reporter, as detected with fluorescence intensity signals by Reverse transcription polymerase chain reaction (RT-PCR) and Capillary electrophoresis technology.Data from the assay component ATG_Hpa5_TRANS was analyzed into 1 assay endpoint. This assay endpoint, ATG_Hpa5_TRANS, was analyzed in the positive analysis fitting direction relative to DMSO as the negative control and baseline of activity. Using a type of inducible reporter, measures of mRNA for gain-of-signal activity can be used to understand the background control at the transcription factor-level as they relate to the gene . Furthermore, this assay endpoint can be referred to as a secondary readout, because this assay has produced multiple assay endpoints where this one serves a background control function. To generalize the intended target to other relatable targets, this assay endpoint is annotated to the background measurement intended target family, where the subfamily is internal marker.
Human liver HepG2 cells are transiently transfected with multiple reporter transcription units (MRTUs) in 6-well plates using FuGene 6 reagent (Roche; 3 ml FuGene/1 mg DNA). The MRTU constructs are regulated by a cis-regulating element (promoter). […] A major difference between the CIS and TRANS system is that in CIS activities of endogenous TFs are measured, whereas the TRANS assay evaluates changes in activities of exogenous, chimeric NR-Gal4 proteins. […] At the end of 24 hour incubation, total RNA was isolated using TriZol reagent (Invitrogen). The isolated RNA is then reverse-transcribed using oligo(dT) primer and Mo-MLV reverse transcriptase (Invitrogen) with DNAse I (Ambion) treatment for 30 min. The one-tenth of the produced cDNA was amplified by PCR using Taq DNA polymerase (Invitrogen) and two reporter sequence-specific primers. The PCR products were fluorescently labeled by primer extension with 6-arboxyfluorescein (6-FAM) 5'-labeled reporter sequence-specific primer (2 min at 95 C, 20 s at 68 C and 10 min at 72 C) and these products were digested with 5U of HpaI (New England Biolabs) for 2h at 37 C. The fragments were purified using Qiaquick PCR columns (Qiagen), analyzed on an ABI 3130xL genetic analyzer (Applied Biosystems) with peak positions identified by using a set of X-rhodamine (ROX)-labeled MapMarker1000 molecular weight standards (BioVentures). The raw capillary electrophoresis data was processed using Attagraph software (Attagene).
On to `COC(=O)c1c(Cl)nn(C)c1S(=O)(=O)NC(=O)Nc1nc(OC)cc(OC)n1`, for which the compound was classed as inactive. With `CCCN(CCC)C(=O)SCC` the entry was “inactive”. With `CCOC(=O)[C@H](C)Oc1ccc(Oc2nc3ccc(Cl)cc3o2)cc1`, the compound was classed as inactive. With `CCNc1nc(N)nc(Cl)n1` the entry was “inactive”; with `CN(C)C(=O)Nc1ccc(Cl)c(Cl)c1`, “inactive”.

`CCCCOC(=O)[C@@H](C)Oc1ccc(Oc2ccc(C(F)(F)F)cn2)cc1`: the compound was called inactive.

Turning to `CCCCCOC(=O)COc1cc(N2C(=O)C3=C(CCCC3)C2=O)c(F)cc1Cl`, the outcome was inactive.

Take `COC(=O)c1cccc(C)c1S(=O)(=O)NC(=O)Nc1nc(OCC(F)(F)F)nc(N(C)C)n1`: the compound was classed as inactive. The result for `CCCCC(CC)COC(=O)c1ccccc1C(=O)O` (stereo not drawn) reads “inactive”. In the case of `CCSC(=O)N(CC(C)C)CC(C)C`, the compound was classed as inactive.

`CCN(CC)C(=O)c1cccc(C)c1`: the result was inactive. `c1ccc(Nc2ccccc2)cc1`: the result was inactive. The result for `CCCN(CCC)c1c([N+](=O)[O-])cc(C(F)(F)F)c(N)c1[N+](=O)[O-]` reads “inactive”. `CCCOC(=O)c1ccc(C(=O)OCCC)nc1`: the call was inactive.

For the compound `CCOC(=O)NCCOc1ccc(Oc2ccccc2)cc1`, the compound was called inactive.

`OB(O)O`: the call was inactive.

Regarding `CCCCOC(=O)C(C)Oc1ccc(Oc2ccc(C(F)(F)F)cn2)cc1` (stereo not drawn), the outcome was inactive. On to `CCOC(=O)COc1cc(-n2ncc(C(F)(F)F)c(C)c2=O)c(F)cc1Cl`, for which the compound was called inactive.

On to `COC(=O)c1ccc(I)cc1S(=O)(=O)NC(=O)Nc1nc(C)nc(OC)n1`, for which the result was inactive. The result for `Oc1ccc(C(c2ccc(O)cc2)C(Cl)(Cl)Cl)cc1` reads “inactive”; that for `N#CSCSc1nc2ccccc2s1`, “inactive”. The result for `CCCCOCCOCCOCc1cc2c(cc1CCC)OCO2` reads “inactive”. With `COCCO` the entry was “inactive”. For `COC(=O)CSc1cc(N=c2sc(=O)n3n2CCCC3)c(F)cc1Cl`, the compound was classed as inactive. With `S=C([S-])NCCNC(=S)[S-].[Mn+2]` the entry was “inactive”; with `CCOC(=O)C(C)Oc1ccc(Oc2nc3ccc(Cl)cc3o2)cc1` (stereo not drawn), “inactive”. With `CCN(Cc1c(F)cccc1Cl)c1c([N+](=O)[O-])cc(C(F)(F)F)cc1[N+](=O)[O-]` the entry was “inactive”; with `S=C(S)NCCNC(=S)S.[Mn+2].[S-]C([S-])=NCCN=C([S-])[S-].[Zn+2]`, “inactive”.
